Results filed as inconclusive are left out. Calls of active or inactive are those of the source. Unless noted, the call rests on the fitted dose curve; in most records, active means well fitted curve in the direction sought with a large enough effect; inconclusive means small, poorly fitted or top-dose-only effect, or another doubt; inactive means no such curve, though single readings can be large; an effect the other way counts as inactive or inconclusive.

A short description of assay [1]: High Content Imaging Cell-Based qHTS for Inhibitors of the mTORC1 Signaling Pathway in MEF (Tsc2-/-, p53-/-) Cells (AID 2666).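 Further: percent of cells scored positive for phospho-rpS6 Ser235/236 immunostaining by imaging.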 Further: potency means the concentration at half of the fitted maximal effect. To be noted: series mostly up to 38.3 µM. In outline:
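Inhibition of rpS6 phosphorylation is measured by immunofluorescence imaging in empty-vector Tsc2-/-, p53-/- mouse embryonic fibroblasts after 24 hrs compound exposure at 37 degree Celsius. Results are reported as % positive cells per well.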
A general note: qHTS replaces the single test concentration by a dilution series.

Assay [2] in a line: High Content Imaging Cell-Based qHTS for Inhibitors of the mTORC1 Signaling Pathway in MEF Cells (AID 2667).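 Further: Tsc2-/- p53-/- MEFs stably re-expressing wild-type Tsc2 exposed 24 h.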 The settings on record: series mostly up to 38.3 µM. In outline:
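Fixed-cell imaging of phospho-S6 (Ser235/236, Alexa-488) after 24 hrs of compound treatment at 37 degree Celsius. Signal was normalized to Hoechst, and thresholds from the highest and lowest wells split cells into % active versus % non-active.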

The nature of assay [3]: Cytometry Cell-Based qHTS for Inhibitors of the mTORC1 Signaling Pathway in MEF cells (AID 2668). Further: potency means the concentration at half of the fitted maximal effect. The settings on record: mTORC1 pathway readout; series mostly up to 38.3 µM. In outline: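 In MEFs grown in DMEM + 10% FBS, a 24 hrs compound exposure preceded imaging of phospho-rpS6 Ser235/236 by laser-scanning cytometry.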
The nature of assay [4]: Validation screen for small molecules that induce DNA re-replication in MCF 10A normal breast cells (AID 463097). Further: nearly all actives have a fitted effect of over 60% in size. To be noted: MCF 10A cells, DNA re-replication phenotype imaging; series mostly up to 46.1 µM. In outline:
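Following 48 hr compound incubation (37 C, 5% CO2), MCF 10A cells receive Hoechst for 40 min at 37 C. Nuclei are then scanned (excitation 405 nm, emission 500-530 nm) for total fluorescence intensity.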

For assay [5], the target named is Ubiquitin carboxyl-terminal hydrolase 2 (Homo sapiens) (UniProt O75604). Description: qHTS Validation Assay for Inhibitors of Ubiquitin-specific Protease USP2a Using CHOP2 as the Reporter (AID 463106). The settings on record: USP2a cleavage of CHOP2 reporter, enzymatic; series mostly up to 38.3 µM. In outline:
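Inhibition is expressed relative to NEM as the full-inhibition control, with concentration-response curves classed by fit quality, magnitude and activity. Enzyme (USP2 core, 10nM) meets 25nM Ub-CHOP2 after compound preincubation; readings are taken at 60min.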

For assay [6], the target named is Tumor susceptibility gene 101 protein (Homo sapiens) (UniProt Q99816). The experiment in a line: qHTS Validation Assay for Iinhibitors of HIV-1 Budding by Blocking the Interaction of PTAP/TSG101 (AID 485342; calls by dose curve). To be noted: TSG101-PTAP binding, fluorescence polarization, 4-point titration; series mostly up to 115 µM. In outline: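 Compound wells held the Tsg101 binding domain (10 uM) and a FITC-conjugated PTAP peptide (50 nM) in buffer at pH 7.5 containing 0.15 M NaCl and 0.01% Tween 20; polarization was recorded after 20 min, r.t.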

The target in assay [7] is DNA polymerase III PolC-type (Bacillus subtilis (strain 168)) (UniProt P13267). Description: qHTS Validation Assay for the Inhibitors of DNA Replication in Gram-Positive Bacteria (AID 485295).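 Further: reconstituted holoenzyme with PolC plus beta clamp SSB and primase; PicoGreen fluorescence of double-stranded DNA made on primed circular M13 template.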 To be noted: Gram-positive bacterial DNA replication assay; series mostly up to 57.1 µM. In outline: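 Inhibition of DNA synthesis by the reconstituted PolC holoenzyme, monitored through PicoGreen staining of dsDNA formed from ssM13Gori, dNTPs and NTPs, with compound preincubation and room-temperature reaction.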

Assay [8] in a line: qHTS Validation Assay to Find Inhibitors of Chronic Active B-Cell Receptor Signaling (AID 485345; active means well fitted curve in the direction sought with a large enough effect in the main read-out, with a control signal flat, not every such curve was filed as active). To be noted: ABC-DLBCL cells, chronic BCR signaling reporter, CBG luciferase; series mostly up to 46.1 µM. In outline: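 TMD8 ABC-DLBCL cells with dox-inducible green luciferase–IκBα fusion and red native luciferase; compounds 46 uM–3 nM, 4 h at 37C with doxycycline in 0.5% FBS IMDM. Green/red ratio normalized to basal and 10 uM MG-132.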

Sequence of Tumor susceptibility gene 101 protein (Homo sapiens) (Q99816 whole entry, looked up, the tested form may be a part): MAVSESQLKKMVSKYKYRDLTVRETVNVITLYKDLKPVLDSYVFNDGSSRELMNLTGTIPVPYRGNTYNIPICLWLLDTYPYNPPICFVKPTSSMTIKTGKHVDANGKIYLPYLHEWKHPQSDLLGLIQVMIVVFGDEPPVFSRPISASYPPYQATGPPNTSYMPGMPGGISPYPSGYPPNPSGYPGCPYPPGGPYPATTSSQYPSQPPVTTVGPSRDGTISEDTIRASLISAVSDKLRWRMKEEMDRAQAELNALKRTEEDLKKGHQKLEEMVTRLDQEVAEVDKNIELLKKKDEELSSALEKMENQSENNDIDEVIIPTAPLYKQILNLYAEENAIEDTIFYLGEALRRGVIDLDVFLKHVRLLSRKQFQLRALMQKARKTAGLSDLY
Sequence of DNA polymerase III PolC-type (Bacillus subtilis (strain 168)) (P13267 whole entry, looked up): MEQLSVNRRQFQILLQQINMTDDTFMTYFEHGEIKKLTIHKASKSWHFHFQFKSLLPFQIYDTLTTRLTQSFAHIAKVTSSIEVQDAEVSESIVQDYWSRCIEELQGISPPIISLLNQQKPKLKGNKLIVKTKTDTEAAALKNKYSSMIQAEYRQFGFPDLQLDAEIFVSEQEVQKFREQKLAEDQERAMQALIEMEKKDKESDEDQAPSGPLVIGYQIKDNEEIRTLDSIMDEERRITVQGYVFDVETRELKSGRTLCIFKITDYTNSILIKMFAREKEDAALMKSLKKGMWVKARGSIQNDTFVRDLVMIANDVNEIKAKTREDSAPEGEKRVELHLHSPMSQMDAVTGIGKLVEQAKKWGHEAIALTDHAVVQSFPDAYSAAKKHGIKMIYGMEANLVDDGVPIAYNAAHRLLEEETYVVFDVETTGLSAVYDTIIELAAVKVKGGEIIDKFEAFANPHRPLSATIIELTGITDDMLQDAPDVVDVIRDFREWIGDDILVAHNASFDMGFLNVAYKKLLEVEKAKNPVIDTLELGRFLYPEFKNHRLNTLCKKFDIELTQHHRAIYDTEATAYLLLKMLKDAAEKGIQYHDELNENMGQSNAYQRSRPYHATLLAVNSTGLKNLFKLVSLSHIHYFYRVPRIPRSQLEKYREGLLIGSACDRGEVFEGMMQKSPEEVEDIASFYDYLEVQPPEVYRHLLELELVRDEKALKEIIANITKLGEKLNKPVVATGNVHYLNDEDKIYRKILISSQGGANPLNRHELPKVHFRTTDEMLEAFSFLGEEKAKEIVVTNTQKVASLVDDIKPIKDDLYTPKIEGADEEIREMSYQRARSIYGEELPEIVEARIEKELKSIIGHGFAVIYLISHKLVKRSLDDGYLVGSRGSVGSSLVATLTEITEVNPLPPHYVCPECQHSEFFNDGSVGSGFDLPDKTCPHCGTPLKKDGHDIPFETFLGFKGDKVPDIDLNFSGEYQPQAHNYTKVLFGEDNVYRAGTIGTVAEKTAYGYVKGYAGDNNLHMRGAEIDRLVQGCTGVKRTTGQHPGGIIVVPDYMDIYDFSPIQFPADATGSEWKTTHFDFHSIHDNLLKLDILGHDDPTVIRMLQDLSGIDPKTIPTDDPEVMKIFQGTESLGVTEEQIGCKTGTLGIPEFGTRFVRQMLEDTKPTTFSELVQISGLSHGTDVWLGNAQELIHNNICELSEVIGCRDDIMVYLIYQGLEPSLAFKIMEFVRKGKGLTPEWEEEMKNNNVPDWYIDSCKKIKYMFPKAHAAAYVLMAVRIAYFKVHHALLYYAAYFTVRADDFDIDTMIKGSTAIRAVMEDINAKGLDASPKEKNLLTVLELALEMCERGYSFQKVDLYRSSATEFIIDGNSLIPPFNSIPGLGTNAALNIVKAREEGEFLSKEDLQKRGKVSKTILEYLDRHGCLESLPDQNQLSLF
Sequence of Ubiquitin carboxyl-terminal hydrolase 2 (Homo sapiens) (O75604 whole entry, looked up): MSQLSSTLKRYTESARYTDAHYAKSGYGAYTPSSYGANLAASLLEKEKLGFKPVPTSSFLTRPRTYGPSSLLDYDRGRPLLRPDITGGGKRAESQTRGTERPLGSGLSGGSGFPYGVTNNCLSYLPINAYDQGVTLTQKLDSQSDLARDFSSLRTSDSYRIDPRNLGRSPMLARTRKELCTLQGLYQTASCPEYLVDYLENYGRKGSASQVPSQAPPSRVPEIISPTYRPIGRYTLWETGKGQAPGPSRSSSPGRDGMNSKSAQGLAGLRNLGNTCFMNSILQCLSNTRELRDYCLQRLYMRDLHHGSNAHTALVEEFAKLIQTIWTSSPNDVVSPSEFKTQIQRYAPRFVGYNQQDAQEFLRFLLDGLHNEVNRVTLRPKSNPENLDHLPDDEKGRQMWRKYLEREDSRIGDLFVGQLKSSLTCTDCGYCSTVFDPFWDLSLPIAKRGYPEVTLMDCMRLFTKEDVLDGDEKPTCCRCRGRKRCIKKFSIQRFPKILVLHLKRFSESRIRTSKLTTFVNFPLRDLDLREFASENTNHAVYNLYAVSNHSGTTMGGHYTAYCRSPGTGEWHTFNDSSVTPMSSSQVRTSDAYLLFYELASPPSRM

Take `CCCCCC(O)CCCC(=O)O` (configuration not stated): the Potency result in assay [1], in assay [2], in assay [3], in assay [4] and in assay [5] was “inactive” throughout. The call in assay [6] was inactive.

`CNCCc1cnc(CCC(c2ccccc2)c2ccccc2)[nH]1`: in assay [3], the Potency is 11.7 µM (active). The Potency entry in assay [5] and in assay [7] was “inactive” throughout. Besides, the compound was called inactive in assay [6].

Regarding `CC(C)NC[C@H](O)COc1cccc2ccccc12`, the Potency result in assay [1], in assay [2], in assay [3], in assay [5] and in assay [7] was “inactive” in each case. The compound was called inactive in assay [6] and in assay [8].

On to `N#Cc1cc([N+](=O)[O-])c2sc(C(N)=O)[n+]([O-])c2c1`, for which the Potency in assay [1] is 18.5 µM (active). Further, the Potency result in assay [2], in assay [5] and in assay [7] was “inactive” each time. For the same compound, the compound was classed as inactive in assay [6].

Values taken from PubChem BioAssay (NCATS).
